Source: the supplement of paper PMC6555819

How the values were obtained:
Assay in all cases: PBM binding z-score (relative to random genomic background probes); higher = stronger binding; sequences stand for … in GC…GCGATTGACAGCGTAGAATGAAGG
[1] = tested on: RARb homodimer (NR concentration 270 nM)
Outline: (§1)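 Ligand-free nuclear receptor dimers were bound for 1 h to custom Agilent 4×180K protein-binding microarrays. Detection used antibodies against each partner (one per run). Binding z-scores rest on regression-normalized fluorescence, with random background probes as the reference.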

[2] = tested on: RARg:RXRa (NR concentration 270 nM, RXRa partner concentration 90 nM)
Outline: as §1

[3] = tested on: RARg homodimer (NR concentration 270 nM)
Outline: as §1

[4] = tested on: RXRa DBDmut IVT, anti-RXR (DBD mutation: RXRa K156A/R161A, NR concentration 90 nM)
Outline: as §1

[5] = tested on: RXRa homodimer (NR concentration 180 nM)
Outline: as §1

[6] = tested on: THRa:RXRa (NR concentration 90 nM, RXRa partner concentration 90 nM)
Outline: as §1

[7] = tested on: THRa homodimer (NR concentration 90 nM)
Outline: as §1

[8] = tested on: VDR homodimer (NR concentration 270 nM)
Outline: as §1

Sequence	PBM binding z-score [1]	PBM binding z-score [2]	PBM binding z-score [3]	PBM binding z-score [4]	PBM binding z-score [5]	PBM binding z-score [6]	PBM binding z-score [7]	PBM binding z-score [8]
ATCGCAAGGTCGACGAGGTGAGTATACACCGTTT	1.72	2.58	2.37	1.32	2.26	3.41	1.26	1.21
ATCGCTAGGTAAAAGTTCAGTGAATCCCGAGGAT	2	1.37	1.46	0.265	1.64	0.795	-0.348	1.16
GCGACTGGTGCATCAGCAGGTTACCATAACTTAA	0.107	-0.0711	-0.351	-0.127	-0.12	0.163	-0.356	-0.21
CCTAGTTGGTCAAGGTCACCCACGCTATAGGTAC	4.38	4.42	4.75	1.81	4.47	4.22	4.66	4.05
CCTTAAGGGTCAAGGTTATAGCACGGGTGGTACG	4.66	6.46	6.85	2.7	6.61	3.66	1.03	2.39
TCAAGTTGGTCACGGAGGTCACACACGACGGGTA	4.54	4.9	4.56	1.53	4.68	3.72	2.55	3.44
AGTCAAAGTTCATCTAGGTAACGTAGGATATGCT	4.05	5.54	6.32	4.71	4.86	3.08	0.358	5.15
ATCTCTAGGAAACAAGTTCAGTGAAAGAGAGGAC	1.32	1	0.918	0.688	0.725	0.835	0.164	2.27
AATACAGGGTCATCGTAGGGCAGAGTACGCACAG	3.67	6.04	5.73	3.64	7.22	4.59	1.42	3.02
TTTCGGAGGACACGAAAGGTCAGAGCTCGACATC	4.68	4.88	5.29	0.16	4.66	3.85	1.39	1.04
ACTAGCAGGCCAAGTTTGGGTCACTCACACAAAG	2.45	2.62	1.68	0.307	1.08	2.56	1.24	0.348
TTACCAAGGTGAGCCGAGGTCGTTGATCCAACTC	1.75	1.67	1.38	-0.0655	1.77	4.53	1.49	1.98
AATACAGGGTCATTGTAGGCCAGAGTACGCACAG	3.31	5.16	4.36	4.12	6.15	4.59	0.994	3.75
ACTTACGGGTTAACGAGGTTATAGCACGCGTATA	1.62	2.26	1.43	1.02	3.01	3.09	0.992	1.96
